The test can be described thus: chemical genetic growth profiling, strain panel (AID 1159580).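 Further: tested at 20 µM; growth read once vehicle control cultures reached saturation at 30 °C; 1 = growth at the plate median or of vehicle wells; lower values mean less growth of the strain.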 Conditions: S. cerevisiae deletion strains, growth OD.
[1] abbreviates: locus YJR075W, strain HOC1, active compounds read low.
The mark [2] stands for this setting: locus YMR307W, strain GAS1, active compounds read low.
[3] abbreviates: locus YNL322C, strain KRE1, active compounds read low.
[4] abbreviates: locus YPL055C, strain LGE1, active compounds read low.
[5] abbreviates: locus YPL241C, strain CIN2, active compounds read low.
Where [6] appears, read: locus YAL013W, strain DEP1, active compounds read low.
[7] abbreviates: locus YBR229C, strain ROT2, active compounds read low.
[8] abbreviates: locus YDL101C, strain DUN1, active compounds read low.
The mark [9] stands for this setting: locus YDR150W, strain NUM1, active compounds read low.
Where [10] appears, read: locus YEL061C, strain CIN8, active compounds read low.
Where [11] appears, read: locus YGR078C, strain PAC10, active compounds read low.
The mark [12] stands for this setting: locus YHR030C, strain SLT2, active compounds read low.
Setting [13] is: locus YHR087W, strain rtc3, active compounds read low.
[14] abbreviates: locus YJR043C, strain POL32, active compounds read low.
Setting [15] is: locus YLR039C, strain RIC1, active compounds read low.
[16] abbreviates: locus YLR058C, strain SHM2 (second series), active compounds read low.
Where [17] appears, read: locus YLR085C, strain ARP6, active compounds read low.
The mark [18] stands for this setting: locus YLR262C, strain YPT6, active compounds read low.
Setting [19] is: locus YML094W, strain GIM5, active compounds read low.
[20] abbreviates: locus YMR219W, strain ESC1, active compounds read low.
[21] abbreviates: locus YMR263W, strain SAP30, active compounds read low.
Where [22] appears, read: locus YNL153C, strain GIM3, active compounds read low.
Setting [23] is: locus YNL298W, strain CLA4 (second series), active compounds read low.
The mark [24] stands for this setting: locus YNR030W, strain Alg12, active compounds read low.
The mark [25] stands for this setting: locus YPR135W, strain CTF4, active compounds read low.

Out of some 5,500 compounds screened, about 2,000 (36%) were called active. Another 18% or so got no clear call; they are omitted. This is one part of the list. Unmarked numbers belong to inactive results. No stated cut-off is given here; in the data, active means normalized growth mostly below about 0.91 (no sharp cut-off); inconclusive means no clear call, values can overlap the other calls; inactive means mostly above about 0.92.

With `Nc1ccc(CCNc2ncnc3c2ncn3C2OC(CO)C(O)C2O)cc1` (configuration not stated), the normalized growth by setting is: (locus YAL040C, strain CLN3, active compounds read low) 1.03; (locus YCL061C, strain MRC1 (second series), active compounds read low) 0.997; (locus YDR363W, strain ESC2, active compounds read low) 0.988; (locus YER002W, strain NOP16, active compounds read low) 0.991; under setting [1], 1; under setting [2], 1.02. For the same compound, the normalized growth was 0.985 (locus YNL175C, strain NOP13, active compounds read low); 1.01 (locus YNL197C, strain WHI3, active compounds read low); 0.977 (locus YNL224C, strain SQS1, active compounds read low); 0.995 under setting [3]; 0.995 (locus YOR083W, strain WHI5 (second series), active compounds read low); 0.986 under setting [4]. Further, the normalized growth under setting [5] was 0.999.

As to `OCc1nccn1Cc1ccc(Cl)cc1`, the normalized growth runs as follows: under setting [6], 1.02; under setting [7], 1; under setting [8], 1.03; (locus YDL134C, strain PPH21, active compounds read low) 1.02; under setting [9], 1.05; under setting [10], 1. For the same compound, the normalized growth by setting is: under setting [11], 1; under setting [12], 0.288 (active); under setting [13], 0.983; under setting [14], 1.03; under setting [1], 0.944; (locus YKL190W, strain CNB1, active compounds read low) 0.999. Also, the normalized growth was 0.889 under setting [15]; 0.998 under setting [16]; 1.02 under setting [17]; 0.849 under setting [18]; 0.983 under setting [19]; 1.01 under setting [20]. The normalized growth is, setting by setting: under setting [21], 1.04; under setting [2], 1.51 [resistant] (active); under setting [22], 1.02; under setting [23], 0.923; under setting [3], 1; under setting [24], 0.947. The normalized growth was 1.08 under setting [4], 1.02 under setting [5] and 1.03 under setting [25].

For `COc1cscc1C(N)=O`, the normalized growth by setting is: under setting [6], 1.01; under setting [7], 0.984; (locus YCL061C, strain MRC1, active compounds read low) 1.02; under setting [8], 1; under setting [9], 1.06; under setting [10], 0.959. For the same compound, the normalized growth is 1.01 under setting [11]; 0.99 (locus YGR229C, strain SMI1, active compounds read low); 1.06 under setting [12]; 1.03 under setting [13]; 1.04 under setting [14]; 1.04 under setting [1]. Further, the normalized growth was 1.01 under setting [15]; 0.997 under setting [16]; 0.965 under setting [17]; 0.998 under setting [18]; 0.979 under setting [19]; 0.987 under setting [20]. For the same compound, the normalized growth by setting is: under setting [21], 1.06; under setting [2], 0.966; under setting [22], 1.01; under setting [23], 0.969; under setting [3], 0.996; under setting [24], 1.01. The normalized growth under setting [4] was 1.12, the normalized growth under setting [5] is 0.957 and the normalized growth under setting [25] was 1.14.

(Values after PubChem BioAssay AID1159580 (chemical genetic matrix, 2015).)
